# Active and inactive are the calls of the source. Entries that show only a call come without a potency. The call rests on the fitted dose curve; in most records, active means well fitted activation curve with a large enough effect in the signal ratio in the repeat runs (not every such curve was filed as active); inconclusive means weak or mixed curves, or effect the other way; inactive means no such curve, though single readings can be large or run the other way; the % refers to the signal ratio.
# Target: Glucocorticoid receptor (Homo sapiens) (UniProt P04150)
# Experiment: qHTS assay to identify small molecule agonists of the glucocorticoid receptor (GR) signaling pathway (AID 720691)
# Details: GR-bla HeLa, beta-lactamase reporter ratio, 18 h; series mostly up to 62.4 µM
# Procedure, shortened: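 qHTS in GR-bla HeLa cells: 4 h settling at 37 C/5% CO2, 18 h compound incubation at 37 C, 2 h LiveBLAzer B/G FRET substrate at room temperature, fluorescence intensity measured.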
# Potency means the concentration at half of the fitted maximal effect.
# Sequence of Glucocorticoid receptor (Homo sapiens) (P04150 whole entry, looked up): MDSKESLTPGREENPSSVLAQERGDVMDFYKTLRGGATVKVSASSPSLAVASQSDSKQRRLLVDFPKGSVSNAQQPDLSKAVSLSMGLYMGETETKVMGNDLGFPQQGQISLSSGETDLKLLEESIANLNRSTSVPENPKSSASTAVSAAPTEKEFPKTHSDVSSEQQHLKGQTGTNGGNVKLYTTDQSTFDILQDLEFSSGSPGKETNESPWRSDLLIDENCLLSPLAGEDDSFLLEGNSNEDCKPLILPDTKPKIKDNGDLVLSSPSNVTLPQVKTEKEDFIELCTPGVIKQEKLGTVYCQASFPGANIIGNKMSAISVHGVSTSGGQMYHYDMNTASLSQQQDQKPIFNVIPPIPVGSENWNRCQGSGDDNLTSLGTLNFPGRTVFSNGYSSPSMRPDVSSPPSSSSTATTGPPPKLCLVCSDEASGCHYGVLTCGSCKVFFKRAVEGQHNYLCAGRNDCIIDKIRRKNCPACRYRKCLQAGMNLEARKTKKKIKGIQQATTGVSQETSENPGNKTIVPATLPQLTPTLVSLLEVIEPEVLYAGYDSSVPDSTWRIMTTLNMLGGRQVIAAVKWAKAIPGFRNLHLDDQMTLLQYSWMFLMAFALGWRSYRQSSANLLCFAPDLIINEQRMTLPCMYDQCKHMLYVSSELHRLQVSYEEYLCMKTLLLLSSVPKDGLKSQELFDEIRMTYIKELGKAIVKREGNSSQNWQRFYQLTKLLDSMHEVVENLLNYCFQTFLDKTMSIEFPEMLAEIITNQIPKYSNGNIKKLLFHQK
row,Structure (SMILES),Potency
1,CCc1ccccc1N,inactive
2,CN1C(=O)CN=C(c2ccccc2)c2cc([N+](=O)[O-])ccc21,338 nM [inconclusive] (active)
3,C=CCN1C[C@H](C)N([C@H](c2ccc(C(=O)N(CC)CC)cc2)c2cccc(OC)c2)C[C@H]1C,inactive
4,COc1ccc(C(=O)c2c(C)n(CCN3CCOCC3)c3ccccc23)cc1,inactive
5,O=CC=O,inactive
6,C=C(C)C(=O)OCCCCOC(=O)C(=C)C,inactive
7,CCCCCBr,inactive
8,Nc1ccccc1C(=O)OCCc1ccccc1,inactive
9,CC(C)(C)N(NC(=O)c1ccc(Cl)cc1)C(=O)c1ccccc1,inactive
10,COP(=O)(OC)OC(Br)C(Cl)(Cl)Br (stereo not drawn),inactive
11,Nc1ccc2c(c1)Cc1ccccc1-2,inactive
12,CCC(C)(C)O,inactive
13,CN1CC[C@]23c4c5ccc(O)c4O[C@H]2[C@@H](O)C=C[C@H]3[C@H]1C5,inactive
14,NP(N)(=O)NC(=O)c1ccc(F)cc1,inactive
15,CN(C)c1ccc(N=O)cc1,inactive
16,O=C1NC(=O)C(=O)C(=O)N1,inactive
17,Clc1ccccc1,inactive
18,O=C(NC(=O)c1cc(F)c(F)cc1Cl)Nc1cc(F)ccc1N1CCC(C(=O)O)CC1,inactive
19,CC(C)c1ccc(NC(=O)N(C)C)cc1,inactive
20,CC(=O)OC(c1ccccc1)C(Cl)(Cl)Cl (stereo not drawn),inactive
21,c1ccc2sc(SNC3CCCCC3)nc2c1,inactive
22,NCCc1cc(O)c(O)cc1O,inactive
23,O=[N+]([O-])c1cc(Cl)c(Cl)cc1Cl,inactive

# Reference: PubChem BioAssay (Tox21)
